How the values were obtained:
[1] = test system: Human papillomavirus type 1a protein E7 (residues 44-93); experiment: small molecules binding HPV E7 44-93 – biochemical, small-molecule microarray, residues 44-93, 635 nm fluorescence, primary screen (AID 1108); conditions: fluorescence 635 nm, higher = more signal;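 note: E7 fragment applied at 1 µg/mL in TBST for 1 h at 4 C; score combines spot fluorescence with its signal to noise ratio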
[2] = hepatitis C replication reporter changes, two-sided – Huh7 cells, luciferase reporter, HCV replication inhibitor project, primary screen (AID 1109); conditions: Huh7 HCV replicon luciferase reporter, 48 h; higher = more signal;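 note: huh7 hepatoma cells harbouring a luciferase neomycin HCV replicon reporter; luciferase luminescence as measure of HCV replicon replication; test concentration not given here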
[3] = molecular target: Left-right determination factor 2 (Homo sapiens) (UniProt O00292); experiment: small molecules binding LEFTY2 protein – biochemical, small-molecule microarray, 635 nm fluorescence scan, primary screen (AID 1110); conditions: higher = more signal
Left-right determination factor 2 (Homo sapiens), sequence (O00292 whole entry, looked up): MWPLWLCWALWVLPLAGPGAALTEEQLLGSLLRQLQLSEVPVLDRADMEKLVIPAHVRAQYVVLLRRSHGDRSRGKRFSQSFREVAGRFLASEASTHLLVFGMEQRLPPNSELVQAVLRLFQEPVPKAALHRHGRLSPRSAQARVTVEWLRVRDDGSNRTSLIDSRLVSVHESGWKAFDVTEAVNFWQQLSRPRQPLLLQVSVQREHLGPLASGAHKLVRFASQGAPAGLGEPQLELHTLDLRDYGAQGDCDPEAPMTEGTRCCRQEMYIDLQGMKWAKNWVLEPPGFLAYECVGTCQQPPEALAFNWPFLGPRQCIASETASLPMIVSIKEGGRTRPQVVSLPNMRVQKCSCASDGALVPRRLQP

[4] = molecular target: Calmodulin-1 (Homo sapiens) (UniProt P0DP23); experiment: small molecules binding calmodulin-1 with EGTA – biochemical, small-molecule microarray, Cy5-labelled CALM1, profiling panel (AID 1111); conditions: Cy5-CALM1 binding fluorescence, higher = more signal;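 note: labelled calmodulin applied in Tris saline Tween buffer holding calcium plus EGTA and DTT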
[5] = molecular target: Calmodulin-1 (Homo sapiens) (UniProt P0DP23); experiment: small molecules binding Ca-loaded calmodulin-1 – biochemical, small-molecule microarray, Cy5-labelled CALM1, plus calcium, artefact control for SMM control-protein annotation, profiling panel (AID 1112); conditions: Cy5-CALM1 binding fluorescence, higher = more signal;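 note: score merges spot fluorescence with signal to noise from triplicate slides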
[6] = probe aWnt5a binding to arrayed compounds – biochemical, biotinylated probe, 635/667 nm fluorescence, primary screen (AID 1113); conditions: small-molecule microarray, higher = more signal;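 note: score merges 667 nm fluorescence intensity with signal-to-noise per printed feature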
[7] = probe aShh binding to arrayed compounds – biochemical, biotinylated probe, 635/667 nm fluorescence, primary screen (AID 1114); conditions: small-molecule microarray, higher = more signal;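 note: probe is biotin-labelled aShh protein from a stem cell growth factor screen; measures binding of labelled protein to compounds printed on the slide; score merges feature fluorescence at 667 nm with signal-to-noise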
[8] = probe aNog binding to arrayed compounds – biochemical, biotinylated probe, 635/667 nm fluorescence, primary screen (AID 1115); conditions: small-molecule microarray, higher = more signal;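 note: probe is biotinylated aNog protein used at 0.15 µg/mL for 1 h at 4 C; z-score combines 667 nm fluorescence of each spot with its signal to noise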
[9] = molecular target: Torsin-1A-interacting protein 1 (Homo sapiens) (UniProt Q5JTV8); experiment: compound microarray binding of lysate hLAP1 – cell lysate, small-molecule microarray, COS7 lysate, 635/667 nm fluorescence, primary screen (AID 1116); conditions: 635 nm fluorescence, higher = more signal
Torsin-1A-interacting protein 1 (Homo sapiens), sequence (Q5JTV8 whole entry, looked up): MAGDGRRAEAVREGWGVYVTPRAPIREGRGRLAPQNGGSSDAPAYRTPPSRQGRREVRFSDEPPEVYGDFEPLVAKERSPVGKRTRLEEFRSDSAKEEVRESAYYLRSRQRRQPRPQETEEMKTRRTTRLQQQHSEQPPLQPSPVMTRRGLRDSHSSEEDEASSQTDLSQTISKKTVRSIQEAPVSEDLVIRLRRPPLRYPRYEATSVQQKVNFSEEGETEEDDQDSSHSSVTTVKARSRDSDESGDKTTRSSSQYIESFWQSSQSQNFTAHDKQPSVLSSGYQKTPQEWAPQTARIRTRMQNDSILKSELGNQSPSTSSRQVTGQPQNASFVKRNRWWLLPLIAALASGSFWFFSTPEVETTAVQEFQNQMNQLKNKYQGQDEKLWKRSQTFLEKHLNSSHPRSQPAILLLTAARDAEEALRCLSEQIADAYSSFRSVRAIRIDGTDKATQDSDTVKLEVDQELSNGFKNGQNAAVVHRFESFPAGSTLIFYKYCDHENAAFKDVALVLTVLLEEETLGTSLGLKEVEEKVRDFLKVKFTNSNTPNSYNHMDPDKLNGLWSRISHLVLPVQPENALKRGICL

[10] = molecular target: Alpha-bungarotoxin (Bungarus multicinctus) (UniProt P60615); experiment: compounds binding labelled alpha-BTX control protein – biochemical, small-molecule microarray, Alexa647 label, 635/667 nm fluorescence, artefact control for SMM control protein annotation, profiling panel (AID 1117); conditions: alpha-BTX-A647 binding fluorescence, higher = more signal
Alpha-bungarotoxin (Bungarus multicinctus), sequence (P60615 whole entry, looked up): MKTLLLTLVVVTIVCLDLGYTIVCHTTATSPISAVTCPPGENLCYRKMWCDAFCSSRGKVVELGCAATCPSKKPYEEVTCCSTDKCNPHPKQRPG

Compound	composite z-score [1]	z-score [2]	composite z-score [3]	composite z-score [4]	composite z-score [5]	composite z-score [6]	composite z-score [7]	composite z-score [8]	composite z-score [9]	composite z-score [10]
O=C(NCc1ccccc1)[C@@H]1c2ccccc2C(=O)N(Cc2cc(C(F)(F)F)cc(C(F)(F)F)c2)[C@H]1c1ccc(CO)cc1	1.38	0.0626	0.446	0.288	-0.823	0.0257	-0.0011	-0.213	0.517	0.556
C=CCOC(=O)[C@H]1[C@@H]2C(=O)O[C@@H](c3ccccc3)[C@@H](c3ccccc3)N2[C@@H](c2ccc(OCCOC(=O)[C@@H]3C[C@@H]4C(=O)N[C@@H](CCCCNC(C)=O)C(=O)N4[C@@H]3c3cccc(OCCO)c3)cc2)[C@]12C(=O)Nc1ccccc12	0.843	-1.48	0.781	0.258	0.121	-0.124	0.147	0.254	0.439	-0.0506
COCCOC(=O)N1C(=O)[C@@]2(c3cc(C#CCC(C(=O)OC)C(=O)OC)ccc31)[C@H](C(=O)Nc1nc3ccccc3s1)[C@H]1C(=O)O[C@H](c3ccccc3)[C@H](c3ccccc3)N1[C@@H]2c1ccc(OCCO)cc1	0.783	-2.03	1.21	1.34	-0.21	0.0377	0.0043	-0.0242	1.38	0.752
Cc1ccc(S[C@]2(C(=O)NCC(F)(F)F)CC(=O)N(Cc3ccccc3C(F)(F)F)[C@@H]2c2ccc(CO)cc2)cc1	-0.654	0.169	-1.32	-0.39	0.0313	-0.199	-0.253	0.526	0.0216	-0.693
C=CC1c2cc(O)c(OC)cc2CCN1C (stereo not given)	-0.728	-1.02	-0.94	0.504	1.04	-0.112	-0.243	-0.348	0.381	-0.383
COc1ccc(C(=O)Nc2cccc(CN3C(=O)[C@@]4(O[C@@H](CC(=O)N5CCC[C@H]5CO)[C@H]([Si](C)(C)c5ccc(OC)cc5)[C@H]4C)c4ccccc43)c2)cc1	0.843	-3.13	0.801	1.26	0.78	-0.0643	-0.142	-0.138	1.72	2.08
C=C(CCCC)/C(=C/C[C@H](OC(=O)c1ccncc1)c1cccc(OCCO)c1)c1cnc2ccccc2c1	1.39	-2.46	0.354	0.0734	-0.731	-0.0459	-0.0035	-0.0496	-0.064	0.551
C=C(CCCC)C(=O)CC[C@H](OC(=O)c1ccccc1-c1ccccc1C(=O)O)c1ccc(OCCO)cc1	1.34	-2.05	0.849	0.945	-0.898	-0.119	-0.154	-0.495	0.479	1.02
C=C(COC)C(=O)CC[C@@H](OC(C)=O)c1ccccc1OCCO	0.0358	-2.72	0.325	-0.85	-0.976	-0.175	-0.0626	0.493	1.28	0.0746
N#Cc1ccc(-c2cccc(=O)o2)cc1	0.561	-0.0585	0.0266	-0.179	-0.564	-0.0383	-0.349	0.119	-0.102	0.26
CC(C)(C)N1CC=CC23O[C@@H]4/C=C\CCCOC(=O)C4[C@H]2C(=O)N(CCCCCO)[C@@H]3C1=O (stereo not given in full)	-0.267	-0.887	-1.48	-0.677	-0.893	-0.213	0.074	-0.122	-0.286	-0.954
COc1ccc([Si](C)(C)[C@@H]2[C@@H](CC(=O)N3CCC[C@H]3CO)O[C@]3(C(=O)N(Cc4cccc(N5CCCCC5=O)c4)c4ccccc43)[C@H]2C)cc1	0.845	-2.57	0.415	0.336	0.0654	-0.148	0.0723	0.21	0.191	1.22
O=C1[C@H]2C=C(I)[C@H](C[C@@H]2c2ccccc2)[C@@]12CO2	-0.0983	-3.6	0.208	-0.68	-0.661	-0.0977	-0.117	-0.172	0.126	0.0292
O=C1O[C@H](c2ccccc2)[C@H](c2ccccc2)N2[C@H]1[C@@H](C(=O)O)[C@]1(C(=O)Nc3ccc(C#CCCO)cc31)[C@H]2c1ccc(OCCO)cc1	1.12	-0.534	0.453	1.05	0.532	-0.0472	-0.0769	0.133	1.65	2.47
C=CCC(OC(C)=O)[C@@H]1[C@@H](N(Cc2cc3ccccc3o2)C(=O)c2cccc3ccccc23)c2cc(OCCCO)ccc2N1C(=O)c1ccc2ccccc2n1 (stereo not given in full)	0.193	0.0107	0.186	-0.153	0.304	-0.0346	-0.0813	-0.0381	0.615	0.0884
COc1ccc([Si](C)(C)[C@H]2[C@H](CC(=O)N3Cc4ccccc4C[C@H]3CO)O[C@@]3(C(=O)N(C)c4c(Br)cc(C)cc43)[C@@H]2C)cc1	1.31	-5.13	0.205	0.0634	-0.113	-0.102	-0.164	-0.238	0.656	0.803
COC(=O)C1=CC(CCCO)=CC(c2cccs2)N(Cc2cc3c(cc2Br)OCO3)C=C1C(=O)OC (stereo not given)	0.931	-1.64	0.578	1.69	0.458	0.0618	0.246	-0.0381	0.834	2.49

Compound	composite z-score [1]	z-score [2]	composite z-score [3]	composite z-score [4]	composite z-score [5]	composite z-score [6]	composite z-score [7]	composite z-score [8]	composite z-score [9]	composite z-score [10]
O=C1C[C@@](C(=O)NC2CC2)(c2ccc([N+](=O)[O-])cc2)[C@@H](c2ccc(CO)cc2)N1C1CCCCC1	1.44	-2.02	0.257	0.522	0.435	-0.1	0.149	-0.292	1.43	0.538
COc1ccc([Si](C)(C)[C@@H]2[C@@H](CC(=O)N(CCO)Cc3ccccc3)O[C@]3(C(=O)N(Cc4ccc(N5C(=O)c6cccc7cccc5c67)cc4)c4ccccc43)[C@H]2C)cc1	0.749	-4.47	0.495	0.553	0.822	-0.124	0.0725	0.189	0.762	2.24
Cc1ccc(S[C@]2(C(=O)NC3CC3)CC(=O)N(C(C)C)[C@@H]2c2ccc(CO)cc2I)cc1	1.17	-2.21	-0.792	-0.462	-0.0946	0.191	-0.372	-0.519	1.74	-0.0074
CCCCCC1=C2CNC(CC(C)C)(C(=O)OC)C=C2C(C)C1=O (stereo not given)	1.2	-0.897	-0.869	1.64	1.22	-0.0165	1.16	0.154	0.932	0.195
CN(C)c1ccc(C(O)C2C=CC3C(=O)N(Cc4ccccc4)C(=O)C3N2n2cnnc2)cc1 (stereo not given)	-1.17	-0.32	0.205	-0.207	-0.363	-0.0037	0.108	-0.0086	0.304	0.255
NC(=O)NCC#Cc1ccc2c(c1)[C@]1(C(=O)N2)[C@H](c2ccc(OCCO)cc2)N2[C@H](c3ccccc3)[C@H](c3ccccc3)OC(=O)[C@H]2[C@@H]1C(=O)O	-0.979	-0.591	-0.644	0.024	0.991	-0.122	-0.102	0.281	0.561	2.44
O=C1C[C@@](C(=O)O)(c2ccc([N+](=O)[O-])cc2)[C@@H](c2ccc(CO)cc2)N1C1CCCCC1	1.45	-1.67	0.245	1.2	0.161	0.0037	0.116	-0.485	0.493	1.07
C=C1C(=O)C=C2CN(C(=O)c3ccccc3)[C@@](Cc3ccc(OC)cc3)(C(=O)OC)[C@@H]12	1.43	-2.72	-0.135	2.16	0.311	0.164	0.232	2.04	1.04	1.2
COC(=O)[C@@]1(Cc2ccccc2)[C@H]2c3cc(C(=O)N(C)C)n(Cc4ccc(C(F)(F)F)nc4)c3C[C@H]2CN1C(=O)c1ccccc1	1.49	-1.3	-0.287	1.9	1.14	0.223	0.941	2.05	1.91	0.82
O=C1C2C=CC(C(O)c3cccs3)N(Nc3ccc([N+](=O)[O-])cc3)C2C(=O)N1c1ccccc1 (stereo not given)	0.759	-0.6	0.318	0.439	0.123	-0.0179	0.0684	0.668	1.01	0.69
C=CCNC(=O)[C@H]1[C@@H]2C(=O)O[C@@H](c3ccccc3)[C@@H](c3ccccc3)N2[C@@H](c2ccc(OCCO)cc2)[C@]12C(=O)Nc1ccc(C#CC3(O)CCCCCC3)cc12	1.24	-2.33	0.954	1.29	0.229	-0.0607	-0.0146	0.74	1.47	1.74
COCCOC(=O)N1C(=O)[C@@]2(c3cc(C#Cc4ccc(OC)cc4)ccc31)[C@H](c1ccc(OCCO)cc1)N1[C@H](c3ccccc3)[C@H](c3ccccc3)OC(=O)[C@H]1[C@@H]2C(=O)NC[C@H](O)c1ccccc1	1.12	-1.69	1.25	1.15	0.842	0.0078	-0.273	0.338	0.851	1.4
C=CCN1C(=O)[C@]2(O[C@H](CCn3cc([C@H](O)c4ccccc4)nn3)[C@@H]([Si](C)(C)c3ccc(OC)cc3)[C@@H]2C)c2cc(NC(=O)c3ccc(OC)cc3)ccc21	1.15	-4.74	0.5	-0.0632	-0.564	-0.0748	-0.221	-0.124	0.725	0.464
CCCCCCc1nc(Cc2cc(OC)c(OC)c(OC)c2)cc2c1[Si](C(C)C)(C(C)C)O[C@H]2c1ccccc1	0.192	-2.41	0.851	-0.0875	-0.593	-0.124	0.235	0.0646	-0.142	0.889
CC(=O)NCCCC[C@@H]1NC(=O)[C@H]2C[C@@H](C(=O)NCCCCCCNC(=O)CS)[C@@H](c3cccc(OCCO)c3)N2C1=O	1.05	-0.199	-0.0449	0.83	0.395	0.127	0.0444	-0.0926	2.1	0.298
COc1ccc(NN2C(C(O)c3ccc(I)cc3)C=CC3C(=O)N(C4CCCCC4)C(=O)C32)cc1 (stereo not given)	1.43	-2.6	0.349	1.21	0.679	0.18	-0.147	0.261	0.811	1.45

— PubChem BioAssay
